{"source": "PubChem BioAssay AID588342", "about": "(National Center for Advancing Translational Sciences (NCATS), 2011)", "note": "The whole screen tested about 360,000 compounds, of which about 25,000 (6.9%) were called active. Another 9% or so got no clear call; they are omitted. This is one part of a sample in which actives are shown more often than they occur. The call rests on the fitted dose curve; in most records, active means well fitted inhibition curve with a large enough effect; inconclusive means small, poorly fitted or top-dose-only effect; inactive means flat fitted curve, though single readings scatter."}
{"molecular_target": "Luciferin 4-monooxygenase (Photinus pyralis) (UniProt P08659)", "sequence (P08659 whole entry, looked up)": "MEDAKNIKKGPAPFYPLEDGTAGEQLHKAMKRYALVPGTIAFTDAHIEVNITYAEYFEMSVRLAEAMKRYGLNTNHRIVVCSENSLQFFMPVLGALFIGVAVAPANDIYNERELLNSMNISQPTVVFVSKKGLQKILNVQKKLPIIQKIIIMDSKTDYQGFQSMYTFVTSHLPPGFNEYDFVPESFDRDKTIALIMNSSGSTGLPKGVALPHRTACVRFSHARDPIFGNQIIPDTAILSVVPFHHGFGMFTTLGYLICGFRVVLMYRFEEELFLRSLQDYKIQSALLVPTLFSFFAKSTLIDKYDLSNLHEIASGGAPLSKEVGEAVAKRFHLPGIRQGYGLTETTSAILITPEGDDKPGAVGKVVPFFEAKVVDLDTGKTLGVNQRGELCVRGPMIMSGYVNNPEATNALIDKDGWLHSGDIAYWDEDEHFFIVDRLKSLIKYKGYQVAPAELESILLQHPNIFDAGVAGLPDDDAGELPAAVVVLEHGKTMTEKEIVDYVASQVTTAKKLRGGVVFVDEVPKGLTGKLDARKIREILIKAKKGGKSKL", "assay": "qHTS profiling assay for firefly luciferase inhibitor/activator using purifed enzyme and Km concentrations of substrates (counterscreen for miR-21 project); further: nearly all actives have a fitted effect of over 55% in size; further: potency means the concentration at half of the fitted maximal effect;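 on activity change, negative = inhibition: plate controls were vehicle for no effect and reference inhibitor for full effect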", "conditions": "purified FLuc, luminescence inhibition; series mostly up to 57.5 µM; activity change, negative = inhibition: at the top concentration", "summary_of_the_method": "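Biochemical qHTS of compounds, final roughly 60 µM downward over six points, against 10 nM purified firefly luciferase using Km concentrations of substrates (10 uM D-luciferin, 10 uM ATP) in Tris acetate pH 7.5 buffer; luminescence output.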"}
{"compound": "CCOc1ccc(NC(=O)Cn2cc(C(=O)c3ccc(C)cc3)c(=O)c3cc4c(cc32)OCCO4)cc1", "activity change, negative = inhibition": "-1.33% (inactive)"}
{"compound": "CN(Cc1ccccc1)C(=O)c1cn(C)c2ccc(S(=O)(=O)N(C)C3CCCCC3)cc2c1=O", "activity change, negative = inhibition": "-2.07% (inactive)"}
{"compound": "O=C(Nc1ccccc1)Nc1ccccc1C(=O)NCc1ccco1", "Potency": "15.1 µM (active)"}
{"compound": "Cc1cccc(NC(=O)CSCC(=O)Nc2nnc(C3CC3)s2)c1", "activity change, negative = inhibition": "-3.15% (inactive)"}
{"compound": "CCCCOC(=O)c1[nH]c(C)c(C(=O)OC)c1C", "Potency": "12 µM (active)"}
{"compound": "CCOc1ccc(N(C)S(=O)(=O)c2cc(-c3cnc(C)o3)ccc2OC)cc1", "activity change, negative = inhibition": "-13.9% (inactive)"}
{"compound": "O=C(CN1CCN(c2ccccn2)CC1)NC1CCCCC1", "activity change, negative = inhibition": "-0.747% (inactive)"}
{"compound": "CC(C)(C)C(=O)c1cnc(Nc2ccccc2)s1", "Potency": "6.01 µM (active)"}
{"compound": "Cn1ccc(NC(=O)Nc2ccc(Cl)cc2)n1", "Potency": "16.9 µM (active)"}
{"compound": "CN(C)c1ccc(C(CNS(=O)(=O)c2cc(F)ccc2F)N2CCOCC2)cc1", "note": "(stereo unspecified)", "activity change, negative = inhibition": "-1.51% (inactive)"}
{"compound": "Cc1cccc(Oc2c([N+](=O)[O-])c(=O)n(C)c3ccccc23)c1", "activity change, negative = inhibition": "-3.1% (inactive)"}
{"compound": "O=C(Cn1c(-c2cccs2)cc2ccccc21)NCCc1ccc(Cl)cc1", "activity change, negative = inhibition": "-2.8% (inactive)"}
{"compound": "O=C(c1ccc2c(c1)N(Cc1ccccc1F)C(=O)c1ccccc1S2(=O)=O)N1CCOCC1", "activity change, negative = inhibition": "-3.29% (inactive)"}
{"compound": "CCOc1ccc(OCC(=O)OC(C)C(=O)NC2CCCCC2C)cc1", "note": "(stereo unspecified)", "activity change, negative = inhibition": "-0.597% (inactive)"}
{"compound": "O=C(O)c1cccc(S(=O)(=O)N2CC=C(c3ccccc3)CC2)c1", "activity change, negative = inhibition": "-6.25% (inactive)"}
{"compound": "COc1cc(OC)cc(-c2c(-c3ccc(F)cc3)c3cc(-c4ccc5cc[nH]c5c4)ccc3n2C)c1", "activity change, negative = inhibition": "5.36% (inactive)"}
{"compound": "COc1ccccc1CNC(=O)C1CCN(S(C)(=O)=O)CC1", "activity change, negative = inhibition": "2.3% (inactive)"}
{"compound": "Cc1ccc(-n2c(C)cc(C(=O)CN3C(=O)C(=O)N(C4CCCC4)C3=O)c2C)cc1", "activity change, negative = inhibition": "-14.7% (inactive)"}
{"compound": "CCOc1ccccc1NC(=O)Cn1c(=O)n(Cc2ccccc2)c(=O)c2c(C)c(C(=O)N(C)C)sc21", "activity change, negative = inhibition": "2.47% (inactive)"}
{"compound": "Cc1ccc(S(=O)(=O)N(C)C)cc1NC(=O)c1ccc(-n2cncn2)c([N+](=O)[O-])c1", "activity change, negative = inhibition": "-3.04% (inactive)"}
{"compound": "Cc1ccc(C)c(N2CCN(C(=O)Cn3ncc4c(=O)oc5ccc(C)cc5c43)CC2)c1", "activity change, negative = inhibition": "2.16% (inactive)"}
{"compound": "COc1ccc(CCC(C)N2CCc3ccccc3C2)cc1", "note": "(stereo unspecified)", "activity change, negative = inhibition": "-0.635% (inactive)"}
{"compound": "CSc1ccc(C#N)cc1NC(=O)c1cccc(Cl)c1", "activity change, negative = inhibition": "-1.26% (inactive)"}
{"compound": "CCCn1c(=N)n(CC(O)COc2ccccc2OC)c2ccccc21", "note": "(stereo unspecified)", "activity change, negative = inhibition": "0.404% (inactive)"}
{"compound": "O=C(CNC(=O)c1ccccc1Br)NNC(=O)c1cccs1", "activity change, negative = inhibition": "2.69% (inactive)"}
{"compound": "Cn1c(Nc2cccc(Cl)c2)nc2ccccc21", "Potency": "26.9 µM (active)"}
{"compound": "Cc1nc(/N=C(\\N)NC(=O)NC2CCCCC2)nc2ccccc12", "Potency": "16.9 µM (active)"}
{"compound": "COc1ccc(CC(=O)N/N=C/c2cc([N+](=O)[O-])cc(Br)c2O)cc1", "activity change, negative = inhibition": "4.36% (inactive)"}
{"compound": "CCOc1ccc(N2C(=O)CSC2=NC#N)cc1", "activity change, negative = inhibition": "-1.46% (inactive)"}
{"compound": "O=C(NCCSc1ccccc1)c1ccco1", "Potency": "23.9 µM (active)"}
{"compound": "CS(=O)(=O)N1CCN(c2cccc(Cl)n2)CC1", "activity change, negative = inhibition": "-0.219% (inactive)"}
{"compound": "CCCc1cc(=O)n2[nH]c(C)c(-c3ccc(Cl)cc3)c2n1", "activity change, negative = inhibition": "-2.04% (inactive)"}
{"compound": "NS(=O)(=O)c1cc(C(=O)OCC(=O)NNC(=O)c2ccccc2)ccc1Cl", "activity change, negative = inhibition": "2.64% (inactive)"}
{"compound": "COc1ccccc1CNC(=O)CCCn1c(=O)c2ccccc2n(CC(=O)Nc2ccc(C)cc2Cl)c1=O", "activity change, negative = inhibition": "1.77% (inactive)"}
{"compound": "O=C(CSCc1c(F)cccc1Cl)NCC1CCCO1", "note": "(stereo unspecified)", "activity change, negative = inhibition": "2.11% (inactive)"}
{"compound": "COc1ccc(OC)c(/C=N/NC(=O)c2ccc[n+](CC(=O)c3ccccc3)c2)c1", "activity change, negative = inhibition": "-5.82% (inactive)"}
{"compound": "O=C(COc1ccccc1)Nc1ccc(C(=O)N2CCCC2)cc1", "activity change, negative = inhibition": "-0.942% (inactive)"}
{"compound": "CC(NC(=O)c1ccc(S(=O)(=O)Nc2ccccc2)cc1)c1ccc(S(N)(=O)=O)cc1", "note": "(stereo unspecified)", "activity change, negative = inhibition": "0.247% (inactive)"}
{"compound": "O=C(/C=C/c1ccccc1[N+](=O)[O-])OCC(=O)N1CCCC1", "activity change, negative = inhibition": "-2.54% (inactive)"}
{"compound": "COc1ccc(CNc2nc(-c3ccc(Cl)cc3)nn2C(=O)c2ccccc2)cc1", "activity change, negative = inhibition": "-0.962% (inactive)"}
{"compound": "Cc1c(Cl)cccc1NC(=O)N1CCN(C(=O)c2nsc3ccccc23)CC1", "activity change, negative = inhibition": "1.68% (inactive)"}
{"compound": "COc1cccc(OC)c1C(=O)Nc1ccc(Cc2ccncc2)cc1", "activity change, negative = inhibition": "-10.8% (inactive)"}
{"compound": "Cc1ccc(-n2c(=O)c3cccnc3n2CC(=O)NCc2ccc(F)cc2)cc1C", "activity change, negative = inhibition": "-12.7% (inactive)"}
{"compound": "COc1cc(OC)c(C(=O)Nc2ccc(N(C)C)cc2)cc1OC", "Potency": "10.7 µM (active)"}
{"compound": "CC1(C)Cc2c(sc(NC(=O)C(=O)N3CCOCC3)c2C#N)CO1", "activity change, negative = inhibition": "0.455% (inactive)"}
{"compound": "O=C(Cn1c(=O)nc(-c2ccccc2)c2cc(Cl)ccc21)NCc1ccc(Cl)cc1", "activity change, negative = inhibition": "3.37% (inactive)"}
{"compound": "COc1cc2nc(Cl)nc(NCCO)c2cc1OC", "activity change, negative = inhibition": "-2.87% (inactive)"}
{"compound": "O=C(NC1=NCCS1)c1ccc(Cl)s1", "Potency": "23.9 µM (active)"}
{"compound": "C=C(C)C(=O)Nc1cccc(C(C)=O)c1", "activity change, negative = inhibition": "3.01% (inactive)"}
{"compound": "Cc1cccc2c(=O)cc(CSc3ccccc3NC(=O)C(C)C)[nH]c12", "activity change, negative = inhibition": "-4.14% (inactive)"}
{"compound": "O=c1c(=O)n(Cc2c(F)cccc2Cl)ccn1Cc1ccccc1", "activity change, negative = inhibition": "0.984% (inactive)"}
{"compound": "Cc1cc(C(=O)N/N=C/c2ccc(O)c([N+](=O)[O-])c2)c(C)n1-c1ccc(F)cc1", "Potency": "2.39 µM (active)"}
{"compound": "COc1ccc(-c2noc(-c3cccc(OC)c3OC)n2)cc1OC", "Potency": "2.39 µM (active)"}
{"compound": "Cc1ccc(C)c(N2C(=O)N(Cc3c(F)cccc3Cl)c3ccccc3S2(=O)=O)c1", "activity change, negative = inhibition": "1.18% (inactive)"}
{"compound": "CCOC(=O)c1cc2cc(C)ccc2[nH]1", "Potency": "12 µM (active)"}
{"compound": "CCOC(=O)C1CCCN(CC(=O)Nc2cc(C)c3c(=O)oc4ccccc4c3n2)C1", "note": "(stereo unspecified)", "activity change, negative = inhibition": "-2.78% (inactive)"}
{"compound": "CC(=O)c1cc2c(cc1N)OCO2", "activity change, negative = inhibition": "3.19% (inactive)"}
{"compound": "COc1cccc(-c2nnc(SCC(=O)N3CCC(C)CC3)o2)c1", "activity change, negative = inhibition": "3.58% (inactive)"}
{"compound": "COc1ccccc1C(=O)NC(CCSC)C(=O)N1CCN(C(C)=O)CC1", "note": "(stereo unspecified)", "activity change, negative = inhibition": "-0.351% (inactive)"}
{"compound": "Cc1cccc(C)c1NC(=O)COC(=O)c1ccccc1O", "activity change, negative = inhibition": "-0.453% (inactive)"}
{"compound": "Cc1ccccc1CSc1nc(-c2ccccc2)nc2c1Cc1c(CO)cnc(C)c1O2", "activity change, negative = inhibition": "-2.1% (inactive)"}
{"compound": "NC(=O)CSc1nnc(NC(=O)c2ccc(Br)o2)s1", "Potency": "16.9 µM (active)"}
{"compound": "CN(C)CCN=c1cc(-c2ccccc2)oc2ccc(Cl)cc12", "Potency": "6.01 µM (active)"}
{"compound": "COc1ccc(CCNC2=C(Cl)C(=O)N(Cc3ccccc3)C2=O)cc1OC", "activity change, negative = inhibition": "4.85% (inactive)"}
{"compound": "O=C(Nc1ccon1)c1nc[nH]c1C(=O)NCc1ccccc1", "activity change, negative = inhibition": "3.38% (inactive)"}
{"compound": "CCC(C)N(C)C1CCN(C(=S)Nc2ccc(OC)cc2)CC1", "note": "(stereo unspecified)", "activity change, negative = inhibition": "-4.4% (inactive)"}
